About 2,200 (0.71%) of roughly 310,000 compounds showed an effect of 50% or more. The effect is printed as a negative number. Shown is part of a subset that was picked to be rich in strong results.
target: human ether-à-go-go-related gene (hERG) potassium channel (human, UniProt Q12809); experiment: primary screen, population patch clamp on CHO cells stably expressing hERG; higher = less effect of the substance
Sequence (Q12809 whole entry, looked up): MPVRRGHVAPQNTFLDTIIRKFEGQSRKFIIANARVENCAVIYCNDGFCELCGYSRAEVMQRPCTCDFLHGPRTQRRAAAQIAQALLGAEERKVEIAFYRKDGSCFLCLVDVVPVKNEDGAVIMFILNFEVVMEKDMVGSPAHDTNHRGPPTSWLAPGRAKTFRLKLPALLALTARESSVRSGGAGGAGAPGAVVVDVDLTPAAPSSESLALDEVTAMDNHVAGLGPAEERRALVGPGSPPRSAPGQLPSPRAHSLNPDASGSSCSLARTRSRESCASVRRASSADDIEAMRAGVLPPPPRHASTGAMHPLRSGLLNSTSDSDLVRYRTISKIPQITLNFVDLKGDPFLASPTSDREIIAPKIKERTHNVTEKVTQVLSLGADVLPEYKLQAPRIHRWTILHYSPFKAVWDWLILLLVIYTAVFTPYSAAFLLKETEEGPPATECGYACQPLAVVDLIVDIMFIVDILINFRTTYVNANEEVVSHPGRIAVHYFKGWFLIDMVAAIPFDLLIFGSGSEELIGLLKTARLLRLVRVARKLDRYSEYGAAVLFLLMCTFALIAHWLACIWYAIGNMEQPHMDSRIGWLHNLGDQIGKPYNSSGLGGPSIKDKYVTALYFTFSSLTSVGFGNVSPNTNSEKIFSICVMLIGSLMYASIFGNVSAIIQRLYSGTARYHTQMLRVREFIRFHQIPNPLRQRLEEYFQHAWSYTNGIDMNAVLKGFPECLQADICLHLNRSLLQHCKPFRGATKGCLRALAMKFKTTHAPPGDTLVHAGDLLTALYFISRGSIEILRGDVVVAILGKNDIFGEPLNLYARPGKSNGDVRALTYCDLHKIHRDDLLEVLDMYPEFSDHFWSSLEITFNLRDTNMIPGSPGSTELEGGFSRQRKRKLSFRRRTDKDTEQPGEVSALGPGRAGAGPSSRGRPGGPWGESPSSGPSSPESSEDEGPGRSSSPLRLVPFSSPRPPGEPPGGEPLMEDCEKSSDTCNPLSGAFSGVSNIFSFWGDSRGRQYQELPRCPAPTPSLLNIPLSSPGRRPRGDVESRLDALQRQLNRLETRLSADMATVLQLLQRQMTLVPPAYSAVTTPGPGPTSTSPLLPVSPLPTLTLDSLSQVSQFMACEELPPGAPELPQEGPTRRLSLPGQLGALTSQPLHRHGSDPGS

Compound | hERG current change (%, negative = inhibition) at 1uM
O=C(c1ccc(C(F)(F)F)cc1)N1CCCCC1 | -4.21%
CCCCOC(=O)c1nc(Cl)c(Cl)c(N)c1Cl | 12%
CCC(C)(C)NC(=O)C(c1ccc(OC)cc1)N(Cc1ccco1)C(=O)CCC(=O)Nc1cc(C)on1 (centres unmarked) | 4.86%
O=C(C[n+]1cc(-c2ccc(Cl)cc2)n2c1CCCCC2)c1ccccc1.[Br-] | -2.53%
COc1ccc(CN2CCOCCOCCOCCOCCOCC2)cc1 | 7.46%
CCCCN1C(Nc2ccccc2)=NC[C@@H]1C | 16.3%
Cl.OC(CN1C2=NCCCN2c2ccccc21)c1ccc2c(c1)OCO2 (centres unmarked) | -68.6%
C#CCOc1ccc(Br)cc1C(c1c(C)[nH][nH]c1=O)c1c(C)[nH][nH]c1=O | 11.6%
Cl.O=C(NCCN1CCOCC1)c1ccc(Cl)c(S(=O)(=O)N2CCCCCC2)c1 | -10.3%
CC1CN(C(=O)CCC(=O)NCCCN2CCN(Cc3ccccc3)CC2)c2cc(Cl)ccc2O1 (centres unmarked) | -68.1%
COc1cccc(CN2CC(C(=O)N3CCCC3)CCC2=O)c1 (centres unmarked) | 10.9%
COc1cc(/C=N/N2CCN(Cc3ccc(Cl)cc3)CC2)cc(Br)c1O | 9.38%
CCOC(=O)C1(CCOc2ccccc2)CCN(Cc2cc(OC)c(O)cc2Cl)CC1 | 7.21%
COc1ccc(-n2c(Cc3cccn3C)nnc2SCC(=O)Nc2cccc(NC(C)=O)c2)cc1 | 3.64%
CCCOc1ccc(/C=c2\sc3nc(-c4ccco4)nn3c2=O)cc1OCC | 5.32%
CCN1CCN(c2cc(C)c3cc(NC(=S)N(C)Cc4ccccc4)ccc3n2)CC1 | -56.7%
COc1ccc(Cn2nnnc2C(c2ccc(F)cc2)N2CCN(C3CCCC3)CC2)cc1 (centres unmarked) | -15%
CS(=O)(=O)Nc1ccc(C(=O)N2CCN(c3ccccc3F)CC2)cc1 | -69.2%
CC1(C(=O)N2CCN(c3ccc([N+](=O)[O-])cc3)CC2)CC1(Cl)Cl (centres unmarked) | -64.3%

Compound | hERG current change (%, negative = inhibition) at 1uM
COc1ccc(-c2[nH]ncc2CN2CCC(OCc3ccccn3)CC2)c(F)c1 | 2.13%
O=[N+]([O-])c1ccc(N2CCCCC2)cn1 | 13.9%
CCCN(CCC)S(=O)(=O)c1ccc(NC(=O)c2cc(C(=O)OC)cc([N+](=O)[O-])c2)cc1 | 16.7%
COCCCN1CCN(c2nnc3n2-c2sc(Br)cc2C(c2ccccc2Cl)=NC3)CC1.CS(=O)(=O)O | -11.9%
O=C(O)c1cncc(Br)c1 | 8.7%
CCOC(=O)c1cnc(SC2CC(=O)N(c3cccc(OC)c3)C2=O)nc1N (centres unmarked) | 11.3%
CC(=O)c1cccc(NC(=O)/C(=C\c2ccco2)NC(=O)c2ccco2)c1 | -50.7%
Cc1ccc(C)c(/C=C(\C(=O)O)c2ccc(S(=O)(=O)N3CCCCC3)s2)c1 | 6.97%
Cc1ccc2nc(SC(C)C(=O)NC3CCCc4ccccc43)[nH]c2c1 (centres unmarked) | 11.6%
O=C(NCC1CCCN(Cc2ccc3nonc3c2)C1)c1ccc(F)cc1 (centres unmarked) | -13.9%
Cc1n[nH]c(=O)nc1N/N=C/c1cccs1 | 14.8%
COc1ccc(CN2CCCC(CNC(=O)c3ccc(F)cc3)C2)c(F)c1 (centres unmarked) | -50.4%
CCn1c(SCC(=O)N2CCCCCC2)nc2ccccc2c1=O | 2.02%
CC(CCc1ccccc1)NC(=O)COC(=O)c1ccc([N+](=O)[O-])cc1 (centres unmarked) | 5.37%
C=C(C)C1CC=C(C)/C(=N/NC(=O)CCC(=O)Nc2ccccc2Cl)C1 (centres unmarked) | 6.51%
O=C(Cc1ccc([N+](=O)[O-])cc1)N1CCN(c2ccc([N+](=O)[O-])cc2)CC1 | -82.5%
O=Cc1ccc(-n2nncc2-c2ccc([N+](=O)[O-])cc2)cc1 | -12.4%
COc1ccc(C2/C=C\CN(C(=O)c3ccc(C)cc3)[C@H](Cc3ccccc3)C(=O)N2Cc2ccc(F)cc2)cc1 (some centres unmarked) | 11.8%
Cc1cc(C)c2nc(N3CCC(C(=O)NCc4ccccn4)CC3)sc2c1 | 9.75%

Compound | hERG current change (%, negative = inhibition) at 1uM
Cc1ccc(-n2cccc2/C=C2/C(=N)N3C(=NC2=O)SN=C3S(C)(=O)=O)cc1Cl | 11.1%
O=C(CC1OC(=O)c2ccccc21)Nc1cccc(S(=O)(=O)N2CCCCCC2)c1 (centres unmarked) | 0.598%
CCCCN(CCCC)CCNC(=O)c1cn(CC)c2ccc(S(=O)(=O)N(C)C3CCCCC3)cc2c1=O | -84.2%
CCc1cc(C(=O)N/N=C/c2ccc(O)cc2)c2ccccc2n1 | 9.78%
CCOc1ccc(NC(=O)CN2CCN(CC(=O)Nc3ccc(C(N)=O)cc3)CC2)cc1 | -36.9%
Clc1ccc(-c2nc(NCCN3CCOCC3)c3ccccc3n2)cc1 | -16.9%
CCCN1CCN(CCCNC(=O)C2CCN(c3nnc(-n4c(C)ccc4C)s3)CC2)CC1 | 13.1%
CC(CCc1ccccc1)NCC(O)COc1ccccc1 (centres unmarked) | -6.95%
CCOC(=O)c1c(C)[nH]c(C(=O)N2CCN(C(=O)OCC)CC2)c1C | 7.64%
N=c1c2c(ncn1CCCO)Oc1cc(O)ccc1C2c1ccccc1 (centres unmarked) | 0.259%
CCCCNC(=O)CCCCCNS(=O)(=O)c1ccc(Br)cc1 | -26.3%
CCC(=O)Nc1ccc(NC(=S)NC(=O)/C=C/c2ccco2)cc1 | 6%
COC(=O)Nc1nc2c(C)cccc2s1 | -4.56%
O=C(Oc1cccc([N+](=O)[O-])c1)C1CCN(C(=O)c2ccc(F)cc2)CC1 | -3.31%
COCCn1c(SCC(=O)NC2(C#N)CCCCC2)nc2ccccc2c1=O | -12.8%
O=C1N(c2ccc(Cl)cc2)C(c2cccnc2)N2CCCN12 (centres unmarked) | 6.95%
CCCC(=O)Nc1ccccc1NC(=O)CN(C)S(=O)(=O)c1ccccc1 | 9.94%
Cc1nnc(C)c2c(C)n(C(c3ccccc3)c3ccccc3)c(C)c12 | -65.7%

From article PMC4336329 (PLoS ONE, 2015)
